Each structure is given as a SMILES string. The campaign covered roughly 390,000 compounds. About 4,000 (1%) were called active. About 4% were inconclusive and are not listed. This is one part of a sample in which actives are shown more often than they occur. The call rests on the fitted dose curve; in most records, active means well fitted inhibition curve with a large enough effect; inconclusive means small, poorly fitted or top-dose-only effect; inactive means no such curve, though single readings can be large or run the other way.
On the % scale 0 is the no-effect control and ±100 the full control effect; potency means the concentration at half of the fitted maximal effect.

Chain of Thioredoxin reductase 1, cytoplasmic (Rattus norvegicus) (O89049 whole entry, looked up): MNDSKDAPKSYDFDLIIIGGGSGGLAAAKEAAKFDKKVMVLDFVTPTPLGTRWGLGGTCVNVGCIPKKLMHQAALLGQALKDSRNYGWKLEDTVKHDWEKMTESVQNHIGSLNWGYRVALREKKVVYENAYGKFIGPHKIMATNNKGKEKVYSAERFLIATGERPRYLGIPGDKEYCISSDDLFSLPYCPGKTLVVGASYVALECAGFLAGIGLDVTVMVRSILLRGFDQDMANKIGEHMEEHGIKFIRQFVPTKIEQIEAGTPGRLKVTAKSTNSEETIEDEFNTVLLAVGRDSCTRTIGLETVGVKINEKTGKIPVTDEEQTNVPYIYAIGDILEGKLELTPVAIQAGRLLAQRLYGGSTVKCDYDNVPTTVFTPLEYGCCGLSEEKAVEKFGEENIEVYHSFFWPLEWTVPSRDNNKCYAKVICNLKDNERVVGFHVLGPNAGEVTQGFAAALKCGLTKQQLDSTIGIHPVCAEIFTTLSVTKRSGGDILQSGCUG

In the test the target is Thioredoxin reductase 1, cytoplasmic (Rattus norvegicus) (UniProt O89049). Briefly: qHTS Assay for Inhibitors of Mammalian Selenoprotein Thioredoxin Reductase 1 (TrxR1): qHTS. Further: nearly all actives have a fitted effect of over 65% in size. The following applies: recombinant rTrxR1, NADPH fluorescence consumption, selenite substrate; series mostly up to 114 µM; activity change, negative = inhibition: at the top concentration. An excerpt:
The selenoprotein thioredoxin reductase (TrxR; EC 1.8.1.9) is a FAD containing homodimeric pyridine nucleotide-disulfide oxidoreductase with many cellular roles. Together with NADPH and its prime substrate thioredoxin (Trx), the enzyme forms the core of the Trx system. The mammalian Trx system exerts a wide spectrum of functions including redox regulation, antioxidant defense, regulation of transcription factors as well as support of cell growth and replication. Many of these functions involve the reduction of Trx, which may subsequently reduce a number of different substrates including ribonucleotide reductase, peroxiredoxins or NFkB. Mammalian TrxR itself also has a broad substrate specificity, reducing both protein and non-protein substrates, including low molecular weight compounds such as dehydroascorbate, lipoic acid, ubiquinone, and juglone. In addition, several drugs in clinical use for anticancer treatment are indeed known to target TrxR1.
This BioAssay is a validation of an NADPH fluorescence-based, dual-purpose qHTS rTrxR1 assay designed to find potential inhibitors and substrates of rTrxR1. For this particular BioAssay, actives are potential inhibitors. See related BioAssay for substrate data deposition.
NIH Molecular Libraries Probe Production Network [MLPCN]
NIH Chemical Genomics Center [NCGC]
Assay Provider: Elias Arner, Karolinska Institute
Assay protocol: 2 uL of reagents (buffer in column 4 as negative control and 90 nM rTrxR1 in columns 1-3 and 5-48) were dispensed into Greiner black solid-bottom 1,536-well assay plates, followed by 1 uL of NADPH (400 uM final concentration) to each well. The plates were centrifuged at 1000 rpm for 15 seconds and subsequently incubated for 5 min at room temperature (~22 deg C) to allow for rTrxR1 reduction. Compounds (23 nL) were then transferred via Kalypsys pin tool equipped with 1536-pin array (10 nL slotted pins, V&P Scientific, San Diego, CA). In addition, a duplicate 2-fold serial dilution of the control compounds auranofin, a known gold-based TrxR1 inhibitor, and juglone (5-hydroxy-1,4-naphthoquinone), a natural TrxR1 substrate, were pin-transferred to columns 2 and 3, respectively. After incubation for 15 min at room temperature (~22 deg C), 1 uL of selenite (400 uM final concentration) were dispensed to each well. The plate was immediately transferred to a ViewLux high-throughput CCD imager (PerkinElmer), wherein kinetic measurements of NADPH fluorescence (Ex 340 nm, Em 450 nm) were acquired (8 minute kinetic read, see Table 1). Read 1 was utilized to assess the capacity of a compound to serve as an rTrxR1 substrate, i.e. a decrease in NADPH fluorescence compared to the no-compound background is an indication of a substrate behavior for that particular compound. For inhibitory activity of a compound, delta values, computed as the difference in fluorescence intensity between the first and last reads of an 8-minute time kinetic window, were used. All reagents were diluted in an assay buffer consisting of 50 mM Tris-HCl, pH 7.5, 2 mM EDTA, and 0.01% Tween-20.
Throughout the screen, reagent bottle and all liquid lines were made light-tight to minimize reagent degradation. All screening operations were performed on a fully integrated robotic system (Kalypsys, San Diego, CA) containing one RX-130 and two RX-90 anthropomorphic robotic arms (Staubli, Duncan, SC). Library plates were screened starting from the lowest and proceeding to the highest concentration, and a 'double-pinning' step of the highest concentration was required to access higher concentrations of compounds. Vehicle-only plates, with DMSO being pin-transferred to the columns 5-48, were inserted uniformly at the beginning and the end of each library in order to monitor and record any shifts in the background, which can be affected by reagent dispensers or loss in enzyme activity over time. […]
Take `CCN1CCN(C(=O)C2CCN(S(=O)(=O)c3cc(Cl)ccc3Cl)CC2)CC1`: the “activity change, negative = inhibition” value was 18.4% [at 57.1 µM] (inactive). Same read-out and setting: the result for `COc1ccc(-c2nc(CN3CCN(c4ncccn4)CC3)c(C)o2)cc1C` reads 24.7% [at 57.1 µM] (inactive); that for `Cc1nn(CC(=O)O)c(=O)c2cc3cc(F)ccc3n12`, 18.2% (inactive); that for `Cc1ccc2oc(=O)c3cnn(CC(=O)NCc4ccccc4Cl)c3c2c1`, 23.3% (inactive).

With `CC(C)(C)c1cc(CN2CCN(CCC#N)CC2)cc(C(C)(C)C)c1O`, the Potency was 4.47 µM (active). As to `C/[N+]([O-])=C\c1ccc([N+](=O)[O-])o1`, the Potency is 11.2 µM (active). Consider `COc1cccc(CNC(=O)c2ccc3c(Cl)c4c(nc3c2)CCCC4)c1`, for which the “activity change, negative = inhibition” value is 39.5% (inactive).

For `CCC1CCCCN1S(=O)(=O)c1ccc(NC(=O)c2cc(=O)c3ccccc3o2)cc1` (centres undefined), the “activity change, negative = inhibition” value was 16.9% (inactive).

In the case of `CN(C)c1ccc(/C=c2\[nH]c(=O)/c(=C/c3ccc(N(C)C)cc3)[nH]c2=O)cc1`, the “activity change, negative = inhibition” value was 9.58% (inactive).

For the compound `O=C(OCc1cc(Cl)ccc1OC(F)F)c1cccnc1`, the “activity change, negative = inhibition” value is 19.4% (inactive). Consider `COc1ccccc1N1CCN(C(CNC(=O)C(=O)NCc2ccc(C)cc2)c2cccnc2)CC1` (centres undefined), for which the “activity change, negative = inhibition” value was 6.53% (inactive). For `COc1ccccc1N1CCN(C(=O)C2Cc3ccccc3CN2C(=O)c2ccco2)CC1` (centres undefined), the “activity change, negative = inhibition” value is 1.63% (inactive). Take `O=C1COc2ccc(-c3csc(-c4ccc(Cl)cc4)n3)cc2N1`: the “activity change, negative = inhibition” value was 4.52% (inactive).

On to `Cc1ccc(CNC(=O)CCNS(=O)(=O)c2ccc3c(c2)oc(=O)n3C)cc1`, for which the “activity change, negative = inhibition” value was 5.75% (inactive). In the case of `COc1ccccc1C(=O)OCC(=O)NCCNC(=O)COC(=O)c1ccccc1OC`, the “activity change, negative = inhibition” value is -10.2% (inactive). Turning to `Cc1ccc(C)c(S(=O)(=O)c2nnn3c2nc(N2CCOCC2)c2sccc23)c1`, the “activity change, negative = inhibition” value was 34.2% (inactive). For the compound `Cc1ccc(C2C(C#N)C(C#N)N3CCCN23)cc1` (centres undefined), the Potency was 22.4 µM (active). On to `Clc1ccccc1CSc1nnc(-c2ccco2)c(-c2ccco2)n1`, for which the Potency was 5.01 µM (active). For the compound `COc1ccccc1C(=O)N/C(=C/c1ccco1)C(=O)Nc1ccc(C(=O)O)cc1`, the “activity change, negative = inhibition” value is -32.6% (inactive). In the case of `Cc1csc(NC(=O)C2CCN(S(=O)(=O)c3ccccc3)CC2)n1`, the “activity change, negative = inhibition” value was 0.443% (inactive). Regarding `Cc1cc(-c2ccc(C)c(S(=O)(=O)N3c4ccccc4CC3C)c2)on1` (centres undefined), the “activity change, negative = inhibition” value was 2.98% [at 57.1 µM] (inactive). Take `CCOC(=O)Nc1ccc2c(c1)N(C(=O)CN1CCN3CCCC3C1)c1ccccc1CC2` (centres undefined): the “activity change, negative = inhibition” value was -5.17% (inactive). Still for that read-out and setting: the result for `Cc1cccc(C(CC(=O)NCC2(c3ccccc3)CCCC2)c2ccccc2)c1O` (centres undefined) reads 14.6% (inactive); that for `CCOc1ccc(C(NC(=O)c2cc(OC)c(OC)c(OC)c2)c2cc(Cl)c3cccnc3c2O)cc1` (centres undefined), 17.2% [at 57.1 µM] (inactive). For `O=C(CSc1ccc(-c2ccco2)nn1)NCc1ccc2c(c1)OCO2`, the “activity change, negative = inhibition” value was -71.2% (inactive).

As to `O=C(Nc1ccccc1Cl)/C(Cl)=C(\Cl)S(=O)c1ccccc1` (centres undefined), the Potency is 0.398 µM (active). With `Cn1c(SCC(=O)Nc2ccc(N3CCOCC3)cc2)nnc1C(F)(F)F`, the “activity change, negative = inhibition” value is 15.9% (inactive). As for `Cc1ccccc1-n1nc(C)c2c1N=C1C(Cl)=CC(Cl)=CN1C2c1ccc(C(=O)O)cc1` (centres undefined), the Potency is 12.6 µM (active). `Cc1ccc(C(=O)CC2(O)C(=O)N(CCc3ccccc3)c3ccc(Br)cc32)cc1` (centres undefined): the “activity change, negative = inhibition” value is 15.4% (inactive).

Take `O=C(C1CCC(Cn2c(=O)c3sccc3n(Cc3ccccc3F)c2=O)CC1)N1CCCCC1` (centres undefined): the “activity change, negative = inhibition” value was 44.2% [at 57.1 µM] (inactive). Turning to `O=[N+]([O-])c1ccc(N/N=C2/CCCCC2c2ccccn2)c([N+](=O)[O-])c1` (centres undefined), the Potency was 3.55 µM (active).

Consider `CSc1nc(-c2ccc(F)cc2)nc2c1Cc1c(CO)cnc(C)c1O2`, for which the “activity change, negative = inhibition” value is 21.4% (inactive). The same measure, in the same setting: the result for `COc1cccc(C(=O)Nc2ccc3oc(-c4ccc5ccccc5c4)nc3c2)c1` reads 40.9% (inactive); that for `CN(C(=N)N)c1ccc(/C=C2\C=Cc3ccccc32)cc1`, -2.12% (inactive); that for `Cc1ccc(Cl)cc1NC(=O)CCC(=O)N1CC(C)Sc2ccccc21` (centres undefined), 1.51% (inactive).

In the case of `CCN1CCN(c2ccc(/C=C/c3ccnc4ccccc34)cc2)CC1`, the “activity change, negative = inhibition” value was 14.8% (inactive). Take `CC1CCCCN1Cc1c(O)ccc2c(=O)c(-c3cccc(Cl)c3)c(C(F)(F)F)oc12` (centres undefined): the “activity change, negative = inhibition” value is -4.93% (inactive). In the case of `COc1ccc(-c2nc(SCC(=O)N3CCCCC3C)n[nH]2)cc1` (centres undefined), the “activity change, negative = inhibition” value was 8.31% [at 57.1 µM] (inactive). As to `Cc1ccc(C)c(NC(=O)Cn2ccn(-c3ccc(F)cc3)c(=O)c2=O)c1`, the “activity change, negative = inhibition” value was 7.31% (inactive).

`N#CCCN1CCN(S(=O)(=O)c2ccc(S(=O)(=O)N3CCCC3)cc2)CC1`: the “activity change, negative = inhibition” value was 19.7% [at 57.1 µM] (inactive). With `COc1cc(NC(=O)c2noc3c2CSc2ccccc2-3)cc(OC)c1OC`, the Potency was 14.1 µM (active). For the compound `Nc1ccc(/C=C/c2ccnc3ccccc23)c([N+](=O)[O-])c1`, the “activity change, negative = inhibition” value was 2.67% (inactive). For `CN(C)/C=C1\C=C(c2ccccc2)OC1=O`, the Potency was 28.2 µM (active).

Consider `CC(C)CNC(=S)NNC(=O)c1nn(C)cc1Cl`, for which the “activity change, negative = inhibition” value is -12.6% [at 57.1 µM] (inactive). For the compound `CC1(C)CC(=O)C=C(NCc2ccncc2)C1`, the “activity change, negative = inhibition” value is -12.2% [at 57.1 µM] (inactive). As to `Cc1cc(C)c(NC(=O)CN2C(=O)c3cccnc3Oc3ccc(Cl)cc32)c(C)c1`, the “activity change, negative = inhibition” value was 12% (inactive). `O=C(c1ccc2c(c1)OCO2)N1CCNc2ccccc2C1`: the “activity change, negative = inhibition” value was -7.73% (inactive). Consider `CCOc1ccc(-n2c(C)nc3c(cnn3-c3ccc(C)cc3)c2=O)cc1`, for which the “activity change, negative = inhibition” value is -0.644% (inactive). On to `C[C@@H](NC(=O)OC(C)(C)C)c1nnc(S(=O)(=O)Cc2ccccc2)o1`, for which the Potency was 0.316 µM (active).

These data come from PubChem BioAssay AID588453 (National Center for Advancing Translational Sciences (NCATS), 2011).
